Among all 1,300 compounds or so, about 1,000 (77%) were called active. Roughly 7% stayed inconclusive and do not appear here. So high a share suggests a set chosen from earlier hits. The list shows a part of the results. A number with no mark means an inactive call. The call rests on the fitted dose curve; in most records, active means well fitted inhibition curve with a large enough effect; inconclusive means small, poorly fitted or top-dose-only effect; inactive means no such curve, though single readings can be large or run the other way.
assay: qHTS of small molecules that selectively kill Giardia lamblia: Hit Validation.;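 further: viability measured as ATP content by luminescence so killing lowers signal; trophozoites exposed to compounds for 48 h anaerobically at 37 °C; nearly all actives have a fitted effect of over 65% in size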; settings: Giardia lamblia trophozoite viability, dose-response; series mostly up to 38.3 µM; activity change, negative = killing: at the top concentration
Outline: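 Viability, read as ATP luminescence: trophozoites at 100 cells/well, compound added, 48 hrs anaerobic at 37 deg C, then 15-30 min room-temperature development before reading.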
On the % scale 0 is the no-effect control and ±100 the full control effect; potency means the concentration at half of the fitted maximal effect.

Compound	Potency	activity change, negative = killing
O=C1OC(CN(Cc2ccccc2)Cc2ccccc2)CN1N=Cc1ccc([N+](=O)[O-])o1 (stereo not drawn)	650 nM (active)	
Cc1ccc(NC(C)C(=O)N/N=C/c2ccc([N+](=O)[O-])s2)cc1 (stereo not drawn)	2900 nM (active)	
COc1cccc(/C=C/c2ccc3ccccc3[n+]2C)c1OC	5790 nM (active)	
COc1ccc(Cn2cnc([N+](=O)[O-])c2)cc1[N+](=O)[O-]	3260 nM (active)	
CC(C)CC(=O)NC(=S)NNC(=O)c1ccc([N+](=O)[O-])cc1	1300 nM (active)	
CCN1/C(=C\c2ccc3ccccc3[n+]2CC)Sc2cc(C)ccc21		-1.8%
CC1CCN(S(=O)(=O)c2cn(C)c(=O)n(C)c2=O)CC1		-33.1%
O=C(Nc1ccc2[nH]ncc2c1)c1ccccc1Cl	5790 nM (active)	
O=C(/C=C/c1ccc2c(c1)OCO2)Nc1cccnc1	4600 nM (active)	
Cc1ccc(S(=O)(=O)N2[C@@H](c3ccc(F)cc3)C(C(=O)O)=CC[C@H]2c2ccc3c(c2)OCO3)cc1		-45.2%
O=[N+]([O-])c1cnc2ccccn12	2050 nM (active)	
Cc1ccc(C2=NCCn3c2c2ccccc2[n+]3[O-])cc1	146 nM (active)	
O=C(Nc1ccc(N2CCOCC2)cc1)c1ccc([N+](=O)[O-])o1	579 nM (active)	
Cc1ccc(CN=c2c([N+](=O)[O-])nn(-c3cccc(C)c3)n2O)cc1	18300 nM (active)	
O=C(COc1cccnc1[N+](=O)[O-])Nc1cccc2ccccc12	4600 nM (active)	
CCOC(=O)C1=C(C)NC2=C(C(=O)c3ccccc32)C1c1ccc([N+](=O)[O-])o1 (stereo not drawn)	729 nM (active)	
O=[N+]([O-])c1nn(-c2ccc3c(c2)OCCO3)n(O)c1=NC1CCCCCC1	2050 nM (active)	
CCOC(=O)c1c(C)oc2c1C(=O)c1ccccc1C2=O	5160 nM (active)	
O=C(Nc1cccc2ccccc12)C12CC3CC(C1)CC(n1cnc([N+](=O)[O-])n1)(C3)C2	3650 nM (active)	
C=CCn1c(C)cc(C(=O)COc2ccc(C)nc2[N+](=O)[O-])c1C	460 nM (active)	
COc1ccc(CC(=O)Nc2ncc([N+](=O)[O-])s2)cc1OC	259 nM (active)	
COc1cc(/C=C(\NC(=O)c2ccccc2)C(=O)NCCO)c([N+](=O)[O-])cc1OC		18.6%
O=C(Nc1cccc(NC(=O)c2cccs2)c1)c1ccc([N+](=O)[O-])o1	729 nM (active)	
COc1ccc(NC(=O)c2ccco2)c(NC(=O)c2ccc([N+](=O)[O-])cc2)c1	4100 nM (active)	

Compound	Potency	activity change, negative = killing
Nc1ccc(-c2cnc(-c3ccc(N)cc3)nc2)cc1	4100 nM (active)	
O=[N+]([O-])c1ccc(N2CCN(Cc3ccc([N+](=O)[O-])o3)CC2)cc1	516 nM (active)	
NS(=O)(=O)c1ccc(Nc2ncccc2[N+](=O)[O-])cc1	410 nM (active)	
O=C1c2cc([N+](=O)[O-])cc3cc([N+](=O)[O-])cc(c23)C(=O)N1c1ccccn1	1830 nM (active)	
O=C(N/N=C/c1cc2c(cc1[N+](=O)[O-])OCO2)c1ccccn1	7290 nM (active)	
CN(C)c1ccc(C2Nc3cccc4cccc(c34)N2)cc1	3650 nM (active)	
COc1ccc(C(=O)C(C)OC(=O)CNC(=O)c2ccco2)cc1 (stereo not drawn)	20500 nM (active)	
O=[N+]([O-])c1ccc(/C=N/Nc2nc(N3CCCC3)nc(N3CCCC3)n2)o1	2050 nM (active)	
CC(NC(=O)C12CC3CC(CC(C3)C1)C2)C(=O)NN=Cc1ccc([N+](=O)[O-])o1 (stereo not drawn)	1830 nM (active)	
COC(=O)c1sc(NC(=O)COc2cccnc2[N+](=O)[O-])c(C(=O)OC)c1C	4100 nM (active)	
O=C(CSc1ccc(Cl)cc1)N/N=C/c1ccc([N+](=O)[O-])o1	818 nM (active)	
COc1ccc(-n2nc([N+](=O)[O-])c(=NCc3cccnc3)n2O)cc1	2590 nM (active)	
Cn1c([N+](=O)[O-])cnc1N1CCN(c2nncs2)C1=O	365 nM (active)	
C[C@@H]1CC=C[C@H]2[C@H]1C(=O)N(Cc1ccccc1)[C@H]2c1ccc2ccccc2c1/C=C/c1ccccc1		0.989%
CN(C)c1ccc(/C=C/c2ccc3ccccc3n2)cc1	460 nM (active)	
CC(C)c1ccc(Nc2nnc(SCC(=O)Nc3ncc(S(=O)(=O)c4ccc([N+](=O)[O-])cc4)s3)s2)cc1	2050 nM (active)	
COc1ccc(OCc2nnc3n2N=C(c2ccc(OC)cc2)CS3)cc1		-24.4%
O=[N+]([O-])c1ccc(CN2CCN(c3ccc(Cl)cc3)CC2)o1	729 nM (active)	
O=C(NCc1nnnn1-c1ccc(F)cc1)c1ccc([N+](=O)[O-])o1	1450 nM (active)	
CC(C)Cn1[nH]c2c3c(ccc2c1=O)C(=O)c1ccccc1C3=O	1450 nM (active)	
COc1ccccc1C1C([N+](=O)[O-])=CC([N+](=O)[O-])=CN1C (stereo not drawn)	2590 nM (active)	
CS(=O)(=O)N1CCN(c2ccc(NC(=O)c3ccc([N+](=O)[O-])o3)cc2)CC1	579 nM (active)	
C(=C\c1cnc2ccccc2n1)/c1ccc2c(c1)OCO2	2310 nM (active)	
c1ccc2cc3c(NCCN4CCOCC4)ccnc3cc2c1	1830 nM (active)	

Compound	Potency	activity change, negative = killing
O=[N+]([O-])c1[nH]cnc1/C=C/c1ccccc1	1830 nM (active)	
Cc1ccc2nc(NC(=O)C3CCCN(S(=O)(=O)c4cnc[nH]4)C3)sc2c1 (stereo not drawn)		-7.55%
O=C(COc1cccnc1[N+](=O)[O-])N1CCc2ccccc21	4100 nM (active)	
CC1(C)CC(N=c2cc(-c3ccccc3)oc3ccc(Cl)cc23)CC(C)(C)N1	650 nM (active)	
Cn1cccc1C1CCCN1CC(=O)Nc1ccc(F)c(F)c1F (stereo not drawn)		-3.96%
Cc1cccc(-n2nc([N+](=O)[O-])c(=NC3CCN(Cc4ccccc4)CC3)n2O)c1	729 nM (active)	
O=C(Nc1ccc(N2CCOCC2)c(Cl)c1)c1ccc([N+](=O)[O-])o1	729 nM (active)	
COc1cc(/C=C/C(=O)c2ccc3c(c2)OCCO3)cc(OC)c1OC	7290 nM (active)	
CN(C)C(=O)c1cc([N+](=O)[O-])cc([N+](=O)[O-])c1N(C)C	818 nM (active)	
Cc1ccccc1Cn1nnc2c1C(=O)c1ccccc1C2=O	2900 nM (active)	
CN(C)c1ccc(/C=C(/NC(=O)c2ccccc2)C(=O)N/N=C/c2ccc([N+](=O)[O-])c(O)c2)cc1	2590 nM (active)	
O=C(Oc1cccc2c(O)cccc12)c1ccccc1Cl		-9.35%
CCn1c(C)cc(C(=O)COC(=O)c2ccccc2[N+](=O)[O-])c1C	20500 nM (active)	
Cc1ccc(C(=O)N/N=C/c2ccc([N+](=O)[O-])s2)cc1	1030 nM (active)	
O=C1CC(c2ccc(F)cc2)CC2=C1C(c1ccc([N+](=O)[O-])o1)Nc1ccccc1N2 (stereo not drawn)	163 nM (active)	
CN1C(=O)/C(=C/c2ccc(O)c([N+](=O)[O-])c2)NC1=S	3260 nM (active)	
O=[N+]([O-])c1nn(-c2ccc(Cl)cc2)n(O)c1=NCc1ccncc1	3650 nM (active)	
O=C(COc1cccnc1[N+](=O)[O-])c1c[nH]c2ccccc12	5160 nM (active)	
CCOC(=O)N1CCN(C(=O)c2ccc(Cl)c(NC(=O)c3cccs3)c2)CC1		19.9%
c1coc(-c2nc3cc4ccccc4cc3nc2-c2ccco2)c1	3650 nM (active)	
Cc1oc2c(c1C(=O)O)C(=O)c1ccccc1C2=O	3260 nM (active)	
Cc1ccc(OCC(=O)Nc2ccc(C)c(F)c2)c([N+](=O)[O-])n1	5790 nM (active)	
Cc1c(NC(=O)c2ccc([N+](=O)[O-])o2)cccc1-c1nc2ncccc2o1	918 nM (active)	
CC(=O)N(/N=C/c1ccc([N+](=O)[O-])o1)c1nc2ccccc2c(=O)n1-c1ccccc1	1030 nM (active)	

Compound	Potency	activity change, negative = killing
Cc1cc(C)cc(OCC(=O)N/N=C/c2ccc([N+](=O)[O-])o2)c1	579 nM (active)	
CC(=O)Nc1ccc(/C=C/c2noc(-c3ccccc3O)n2)cc1		-11.3%
CS/C(Nc1cc(Cl)ccc1Cl)=C(/C#N)C(=O)c1ccco1	5790 nM (active)	
O=C(CN1C(=O)c2ccccc2S1(=O)=O)c1ccc2c(c1)OCCCO2	1030 nM (active)	
COc1ccc2c3n([n+]([O-])c2c1)CCN=C3c1cc(Cl)c(N)c(Cl)c1	183 nM (active)	
O=C(Nc1cc([N+](=O)[O-])c2[nH]c(=O)c3ccccc3c2c1)C(F)(F)F	1030 nM (active)	
N/C(=N\N=Cc1ccc2c(c1)OCO2)NN=Cc1ccc2c(c1)OCO2	4100 nM (active)	
Cc1nn2c3cc(N4CCOCC4)ccc3nc2c2ccccc12	1030 nM (active)	
Cc1ccccc1C(=O)N/N=C/c1ccc([N+](=O)[O-])s1	1450 nM (active)	
O=[N+]([O-])c1ccc(Oc2cccc(Br)c2)c2ccncc12	2050 nM (active)	
O=C(N/N=C/c1ccc([N+](=O)[O-])o1)C1CC1	1160 nM (active)	
O=C(COC(=O)c1cc(Cl)ccc1O)NC(=O)NCc1ccccc1		1.53%
Cc1ccc(C(=O)c2c3ccc(C(F)(F)F)cc3[n+]([O-])n2CCCN)cc1	1030 nM (active)	
O=c1c([N+](=O)[O-])cc(C(F)(F)F)cn1Cc1cccc(Cl)c1	2310 nM (active)	
CCCCOc1ccc(C(=O)NCC(=O)NCCCn2nc(C)cc2C)cc1		-2.52%
O=[N+]([O-])c1ccc(/C=N/Nc2nc(N3CCCCC3)nc(N3CCCCC3)n2)o1	1160 nM (active)	
O=C1/C(=C/c2ccncc2)CCC/C1=C\c1ccncc1	18300 nM (active)	
Cc1ccc(S(=O)(=O)CC(=O)Nc2ccc(F)c(F)c2F)cc1		1.71%
COC(=O)[C@]1(C)N[C@H](CN(C)S(=O)(=O)c2ccc(-c3ccccc3)cc2)[C@@H]2C(=O)N(Cc3ccccc3)C(=O)[C@@H]21		-4.41%
CCCCC12CN3CC(C)(CN(C1)C3c1ccc([N+](=O)[O-])o1)C2=O (stereo not drawn)	2050 nM (active)	
CCN(CC)CCCNc1nc2ccccc2c2[nH]c3ccc(OC)cc3c12	183 nM (active)	
